Screens (PubChem)
Only some compounds are listed: those with a hit (about 4.3% of all), similar ones and a draw of the others.
dFosB activator: activators of mouse delta FosB homodimer. P13346. AID 493131. 0.99% of 340,000 active. activation, % at 25 µM. purified delta FosB, TAMRA-CDK5 oligo fluorescence polarization; percent of positive-control signal above neutral wells;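 active = mean activation above about 17%, with every replicate also reaching it, limit read from the data, passing the limit was not always enough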
Target sequence (P13346 whole entry, looked up): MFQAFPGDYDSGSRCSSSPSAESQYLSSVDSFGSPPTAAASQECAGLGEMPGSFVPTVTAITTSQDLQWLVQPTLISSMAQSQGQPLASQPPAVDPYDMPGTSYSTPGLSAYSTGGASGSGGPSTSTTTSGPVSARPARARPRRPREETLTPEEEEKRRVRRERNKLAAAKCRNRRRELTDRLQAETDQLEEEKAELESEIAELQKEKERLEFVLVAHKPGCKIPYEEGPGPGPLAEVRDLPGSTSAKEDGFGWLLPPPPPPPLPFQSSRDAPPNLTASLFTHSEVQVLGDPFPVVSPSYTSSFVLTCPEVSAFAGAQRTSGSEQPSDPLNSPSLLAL
UBC13 inh: blocks human UBC13 polyubiquitin chain formation; P61088; TR-FRET; inhibition, % at 20 µM; 0.47% of 330,000 active; AID 485273; in the data active = inhibition above about 45%, passing the limit was not always enough
Target sequence (P61088 whole entry, looked up): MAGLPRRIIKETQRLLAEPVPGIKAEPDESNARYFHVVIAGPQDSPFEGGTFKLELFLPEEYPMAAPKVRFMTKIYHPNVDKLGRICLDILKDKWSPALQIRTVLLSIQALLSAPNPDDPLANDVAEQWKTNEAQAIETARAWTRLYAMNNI
GRIN3A LBD mod: NR3A (human) ligand-binding domain modulation. NR3A LBD differential scanning fluorimetry, Tm shift; 0% = protein alone, 100% = glycine-bound protein. Tm shift relative to glycine control, % at 25 µM. 2.5% of 340,000 active. AID 1259313;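 active = melting temperature shift of at least 10% of the positive control shift, at one fixed dose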
NALP1 yeast inh: inhibitors of NALP1 inflammasome in yeast; S. cerevisiae NALP1/ASC/caspase-1 growth, X-gal OD620, 72 h; AID 2071; inhibition, % at 10 µM; 0.61% of 280,000 active; in the data active = inhibition mostly above about 24%, no sharp cut-off; inactive = mostly below about 32%
CR mimetic SO: caloric restriction mimetics inhibiting age-related superoxide in yeast; S. cerevisiae aged cells, superoxide DHE fluorescence; stronger effect = lower value; superoxide response (% of plate mean), % at 10 µM; 0.18% of 330,000 active; AID 2690;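 active = superoxide response under a set limit, about three screen SD below normal, cut at about 65% in these data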;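 also: yeast aged for seven days with compound at 30 °C before DHE staining; 100% = average MFI of all compound-treated wells on the plate with controls excluded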
Starred values were filed as active, the others as inactive; i = inactive; x = not tested or not shown.

SMILES | dFosB activator | UBC13 inh | GRIN3A LBD mod | NALP1 yeast inh | CR mimetic SO
CC(C)c1ccc(N=C2N=C(N)c3ccccc32)cc1 | 12 | 5 | -2 | 7 | 100
CCOc1ccccc1OCCC(=O)N1CCN(S(=O)(=O)c2ccccc2[N+](=O)[O-])CC1 | -15 | 4 | -2 | x | 94
O=C(Nc1ccc(Oc2ncnc3cc(Cl)ccc23)nc1)c1cccs1 | 0 | -7 | 11* | x | 102
COc1ccc(C(CC(=O)N2CCCC2)c2c(OC)cc(OC)c3c(-c4ccccc4)cc(=O)oc23)cc1 (stereo not given) | -23 | -10 | 1 | 18 | 104
COc1cc2nc(Cl)nc(N3CCCCC3)c2cc1OC | -6 | 15 | 0 | -9 | 108
Cc1ccc(Nc2nc(=O)c3cc([N+](=O)[O-])ccc3s2)cc1 | 13 | -1 | 13* | x | 89
COc1ccc(/C=C2/SC(=S)N(CCCC(=O)Nc3ccccc3C(=O)O)C2=O)cc1 | -7 | -1 | -6 | 3 | 106
O=C(COC(=O)C12CC3CC(CC(C3)C1)C2)Nc1ccc([N+](=O)[O-])cc1Cl | 5 | 10 | -14 | 31 | 113
O=C(Nc1nc2cc3c(cc2s1)OCCO3)c1cccc(N2C(=O)CCC2=O)c1 | -5 | 10 | -2 | 12 | 86
C[n+]1ccc(/C=C/c2ccccc2O)c2ccccc21 | -4 | -62 | -1 | 4 | 94
COc1ccc(CCn2c(SCCN3CCCCC3)nc3ccccc3c2=O)cc1OC | 10 | 10 | 0 | 34* | 89
Cc1ccc(N2C(=O)N(CC(=O)c3cc(C)ccc3C)C(=O)C2C)cc1 (stereo not given) | -5 | 13 | 13* | 35 | 96
C=CCOc1cccc(C(=O)N2CCC(CCC(=O)NC3CC3)CC2)c1 | -1 | -6 | 16* | 25 | 106
CC(=O)N1CCc2cc(C(=O)CN3CCCCC3)ccc21 | 2 | -5 | 13* | -6 | 107
COc1cc(NC(=O)CSc2cc(C)c3cc(C)cc(C)c3n2)c(C(=O)O)cc1OC | -2 | -11 | -1 | x | 106
Cc1onc(-c2ccccc2)c1C(=O)NC(=S)NNC(=O)c1ccncc1 | -10 | -10 | -3 | 27 | 98
COC(=O)C1=C(C)N(Cc2ccccc2)C(=NCCc2c[nH]c3ccccc23)N[C@H]1c1ccccc1 | 1 | 38 | -5 | x | 81
O=S(=O)(/N=C(/Nc1ccc(Cl)c(S(=O)(=O)Nc2ccccc2Cl)c1)c1ccc(F)cc1)c1ccccc1 | -8 | -8 | 14* | 10 | 89
CCOc1ccc(S(=O)(=O)N(CCO)CCO)cc1-c1nc2c(C(C)(C)C)nn(C)c2c(=O)[nH]1 | -6 | 17 | 1 | 10 | 100
N=c1c(C(=O)NCCN2CCOCC2)cc2c(=O)n3ccccc3nc2n1CCCN1CCOCC1 | 14 | -2 | -2 | 12 | 99
COc1cc(/C=C(\C#N)c2ccccn2)ccc1OCc1ccc(Cl)cc1 | -3 | -8 | 14* | 24 | 103
CN1CCN(c2oc(-c3ccccc3F)nc2S(=O)(=O)c2ccc(Cl)cc2)CC1 | -5 | -2 | 10* | 8 | 112
CCOC(=O)c1cccc(NC(=O)COc2ccc([N+](=O)[O-])cc2)c1 | -4 | 1 | -4 | -5 | 110
COc1ccc(OC)c(-c2csc(NC(=O)Cc3ccc(F)cc3)n2)c1 | -5 | 4 | -3 | 14 | 101
COc1ccc(C)cc1S(=O)(=O)N1CCCC(C(=O)NC2CC2)C1 (stereo not given) | 0 | -3 | 2 | 5 | 91
SMILES | dFosB activator | UBC13 inh | GRIN3A LBD mod | NALP1 yeast inh | CR mimetic SO
Cc1ccc(O)c(-c2cc3ccccc3[nH]2)c1 | -1 | 9 | 22* | x | 95
O=C(CSc1nc(C2CCCCC2)n(-c2ccccc2)n1)NCC(F)(F)F | 2 | 3 | 4 | x | 91
CC(=O)Nc1ccc(S(=O)(=O)Oc2ccc(/C=C3\SC(N)=NC3=O)cc2)cc1 | 130* | 0 | -13 | 5 | 108
O=S(=O)(Nc1ccc(Nc2ccccc2)cc1)c1ccc(F)cc1 | -6 | -6 | -2 | x | 110
O=C(Nc1ccccc1)Nc1ccc2nnsc2c1 | -12 | 5 | 42* | 17 | 99
Cc1ccc(NC(=S)NCCc2c[nH]c3ccccc23)cc1 | -3 | 16 | 23* | 3 | 102
CCOC(=O)c1c(-c2ccccc2)csc1NC(=O)/C(C#N)=C\c1ccc(O)c(OC)c1 | -5 | x | 18* | x | x
C=CCNc1nc(Nc2ccc([N+](=O)[O-])cc2)nc(N2CCCC2)n1 | 62* | 0 | -3 | -2 | 99
C=CCNc1nc(Cl)nc(Nc2ccc([N+](=O)[O-])cc2)n1 | 5 | -2 | 0 | -2 | 102
CCN(CC)CCn1c(=S)[nH]c2cc(C(=O)N3CC(C)CC(C)C3)ccc2c1=O (stereo not given) | -9 | 3 | -2 | -20 | 103
COc1cccc(/C=N/NC(=O)c2ccc3nc[nH]c3c2)c1 | -19 | -16 | 4 | -2 | 103
COc1ccc(NS(=O)(=O)c2ccc(N3CCOCC3)c(NC(=O)c3ccc(F)cc3)c2)cc1 | -16 | 9 | -15 | x | 83
CCCn1c(C)nnc1SCC(=O)NC1CCCCC1 | 4 | 2 | 1 | 2 | 102
S=c1nccc(-c2ccc3c(c2)CCO3)[nH]1 | -5 | 0 | 4 | x | i
CCn1c(SCC(N)=O)nnc1-c1ccc(OC)c(OC)c1 | -10 | -3 | 13* | 16 | 98
COc1ccc(C(CNC(=O)c2cccc(S(=O)(=O)N(C)c3ccccc3)c2)N2CCCC2)cc1 (stereo not given) | 9 | 10 | 0 | x | 93
COc1ccc(C(=O)Nn2c(SCC(=O)NC3CCCC3)nc3ccccc3c2=O)cc1 | -8 | 44 | -3 | 10 | 95
O=S(=O)(c1cccs1)N1CCc2ccccc21 | 29* | -5 | 1 | -4 | 102
CN(C)c1ccc(NC(=O)Nc2ccc3snnc3c2)cc1 | -6 | 2 | 36* | -20 | 90
Cc1sc2ncnc(N3CCC(C(=O)Nc4ccc(Cl)c(Cl)c4)CC3)c2c1C | 0 | 19 | 11* | x | 116
O=C(CCSCCC(=O)NN=Cc1ccccc1O)NN=Cc1ccccc1O | 36* | x | -2 | x | x
COC(=O)C12OCC34C(CC5C(C)=C(O)C(=O)CC5(C)C3C(O)C1O)OC(=O)C(OC(=O)C=C(C)C)C24 (stereo not given) | -12 | x | 14* | x | x
CCCCOc1ccc(/C=C/C(=O)Nc2ccc([N+](=O)[O-])cc2C)cc1 | -9 | -5 | -9 | 6 | 108
CCCc1nn(C)c(C(=O)Nc2cccc(C)c2)c1Cl | -6 | -6 | -8 | 46* | 92
O=C(O)c1cc(-c2c[nH]c3ccccc23)nc2ccc3ccccc3c12 | 0 | 15 | 11* | -1 | 116
O=C(Nc1ccc(O)cc1)c1cc2ccccc2c(=O)s1 | -7 | 4 | 24* | 3 | 86
